Sm TGR inh: qHTS Assay for the Inhibitors of Schistosoma Mansoni Peroxiredoxins. Schistosoma mansoni thioredoxin glutathione reductase (TGR), Q962Y6. purified TGR, DTNB reduction, TNB absorbance 405 nm. Potency, µM (titrated, usually from 114 µM), usual class: inhibitors. 3% of 360,000 active; further: nearly all actives have a fitted effect of over 60% in size
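TGR 20 nM + NADPH 100 uM (dispensed conc.), cpd preinc 15 min RT; start with NADPH (500 uM addition) then DTNB (15 mM addition). Kinetic TNB absorbance, 405 nm filter. Four-parameter Hill fit across titration.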
TbPYK inhibitor: qHTS of Trypanosoma Brucei Inhibitors; TbPYK enzyme, Kinase-Glo Plus ATP luminescence, 45 min; Potency, µM (top dose mostly 76.8 µM), usual class: inhibitors; 0.12% of 410,000 active; AID 624173, 2012; further: nearly all actives have a fitted effect of over 50% in size
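Luminescence from Kinase-Glo Plus, added after a 45-minute room-temperature reaction, served as the end-point read-out. The enzyme and substrate were preincubated with compound before ADP (130 uM final) initiated turnover. Concentration-effect curves came from normalized qHTS data.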
RE007 growth inh: qHTS Assay for Inhibitors of the HIV-1 protein Vpr; S. pombe RE007 Vpr strain, BacTiter-Glo ATP luminescence, 24 h; Potency, µM (titrated, usually from 92.2 µM), most hits filed as inhibitors; 0.21% of 360,000 active; active means well fitted falling curve with a large enough effect; inconclusive means small, poorly fitted or top-dose-only effect; inactive means no such curve, though single readings can be large or run the other way; further: nearly all actives have a fitted effect of over 50% in size
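Fission yeast strain RE007, carrying one chromosomally integrated HIV-1 vpr copy, was seeded at OD 0.01 in PMG+AL medium with 23 nL pinned compound. After 24 h at 30 °C and 99% humidity, viability was read by BacTiter-Glo luminescence.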
HCMV inh: qHTS Assay for inhibitors of the human cytomegalovirus (HCMV); HFF cells, HCMV-luciferase reporter, 72 h; active compounds read low; activity change, negative = inhibition, % at 57.5 µM; 4.5% of 410,000 active; in the data active means activity change below about -60%; inconclusive means no clear call, values can overlap the other calls; inactive means above about -39%
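Compounds were evaluated in HFFs infected with an HCMV luciferase reporter virus (MOI 1 PFU/cell). Luciferase in lysates collected 72 h post infection served as the replication measure.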
FBPA Giardia inh: qHTS Assay for Inhibitors of Fructose-1,6-bisphosphate Aldolase from Giardia Lamblia | Potency, µM (highest dose often 59.6 µM), hits mostly inhibitors | purified Giardia FBPA | AID 2451, 2010 | 0.71% of 290,000 active; further: nearly all actives have a fitted effect of over 55% in size
Target sequence (A8B2U2 whole entry, looked up): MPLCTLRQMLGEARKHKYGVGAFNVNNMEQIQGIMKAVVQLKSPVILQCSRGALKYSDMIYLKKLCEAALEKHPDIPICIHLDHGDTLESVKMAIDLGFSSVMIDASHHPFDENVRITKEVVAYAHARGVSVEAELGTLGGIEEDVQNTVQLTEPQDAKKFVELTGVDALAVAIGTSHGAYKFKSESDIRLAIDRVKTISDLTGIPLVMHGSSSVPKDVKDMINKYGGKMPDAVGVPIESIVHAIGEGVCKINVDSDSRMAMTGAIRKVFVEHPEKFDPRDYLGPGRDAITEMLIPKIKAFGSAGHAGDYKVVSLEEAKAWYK
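Giardia FBPA (40 nM reagent) was preincubated 10 min at RT with compound (up to 57.5 uM final), then substrate plus GAPDH/TPI/NAD/arsenate coupling system with diaphorase/resazurin was added; resorufin fluorescence (525/598 nm) was read after 20 min.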
FMDV antiviral: High Throughput Screening for Foot and Mouth Disease Virus Antivirals. FMDV antiviral cell-based qHTS. Potency, µM (doses to about 57.9 µM), most hits filed as inhibitors. 1.2% of 410,000 active; calls by dose curve; tested in HEK293T cells; further: read-out not given here; nearly all actives have a fitted effect of over 45% in size
Of the large screens only hits and unclear results are named; the others gave an inactive call; ! = not confirmed by another sample. Shown are actives, neighbours in structure and some others; about 7.7% of the full set was active somewhere. Unless noted, the call rests on the fitted dose curve; in most records, active means well fitted curve in the direction sought with a large enough effect; inconclusive means small, poorly fitted or top-dose-only effect, or another doubt; inactive means no such curve, though single readings can be large; an effect the other way counts as inactive or inconclusive.

COc1cc(NC(=O)C2CCN(S(=O)(=O)c3c(C)noc3/C=C/c3ccccc3F)CC2)cc(OC)c1OC	none (no result: RE007 growth inh, FBPA Giardia inh)
COc1ccc(C)c2sc(N(Cc3cccnc3)C(=O)C3CCCCC3)nc12	none (no result: RE007 growth inh, FBPA Giardia inh)
CCc1ccc(NC(=O)Nc2ccc3c(c2)N(C)C(=O)CS3)cc1	HCMV inh -69
CCc1ccc2occ(CC(=O)N(Cc3ccccc3)C3CCS(=O)(=O)C3)c2c1 (stereo not given)	none (no result: RE007 growth inh, FBPA Giardia inh)
Cc1oc(/C=N/NC(=O)CN(c2ccccc2Cl)S(C)(=O)=O)cc1Br	Sm TGR inh inconclusive
CSc1ccc(CN(C)CC(=O)Nc2ccc(NC(C)=O)cc2)cc1	HCMV inh inconclusive
CC(=O)Nc1ccc(S(=O)(=O)N2CCN(C(=O)C3COc4ccccc4O3)CC2)cc1 (stereo not given)	FMDV antiviral inconclusive (no result: FBPA Giardia inh)
COC(=O)Sc1nnc(-c2ccc(Br)cc2)o1	Sm TGR inh 44.7µM (no result: TbPYK inhibitor, RE007 growth inh, HCMV inh, FMDV antiviral)
COC(=O)c1cc2sccc2n1CC(=O)Nc1ccc(OC)c(OC)c1	none (no result: RE007 growth inh, FBPA Giardia inh)
Cc1ccccc1N(CC(=O)N/N=C/c1cc(Br)c(C)o1)S(C)(=O)=O	Sm TGR inh 79µM
O=S(=O)(Nc1ccc2c(c1)OCCO2)c1cccc2nsnc12	HCMV inh -68, FMDV antiviral inconclusive
O=C(NCc1ccccc1)c1ccc2nc(-c3ccco3)c(-c3ccco3)nc2c1	Sm TGR inh 1.4µM, TbPYK inhibitor inconclusive, FBPA Giardia inh inconclusive
COc1ccc(-c2csc3ncnc(N4CCN(S(=O)(=O)c5cccs5)CC4)c23)cc1	HCMV inh -71 (no result: FBPA Giardia inh)
CCC(Sc1nc2n[nH]c(C)c2c(=N)n1-c1ccc(Br)cc1)C(=O)N(CC)CC (stereo not given)	FMDV antiviral inconclusive (no result: RE007 growth inh, FBPA Giardia inh)
CC(=O)N1CCN(C(=O)c2ccc3c(c2)S(=O)(=O)c2ccccc2C3=O)CC1	none (no result: HCMV inh)
O=C1CC(Sc2ncccn2)C(=O)N1c1ccccc1C(F)(F)F (stereo not given)	Sm TGR inh 40µM
COCCn1c(C)cc(O)c(C(c2ccc(Cl)cc2)N2CCN(c3ccccc3)CC2)c1=O (stereo not given)	Sm TGR inh 2.8µM (no result: RE007 growth inh, FBPA Giardia inh)
CC(C)(CNC(=O)c1cccc(S(=O)(=O)NCc2ccccc2)c1)N1CCOCC1	none (no result: FBPA Giardia inh)
CCc1c2c(nc3c(C(C)C)cccc13)-c1cccc(=O)n1C2	none (no result: Sm TGR inh, TbPYK inhibitor, RE007 growth inh, HCMV inh, FMDV antiviral)
COc1ccc(N2CCN(CC(O)COc3ccccc3C(C)(C)C)CC2)cc1 (stereo not given)	FMDV antiviral inconclusive (no result: RE007 growth inh, FBPA Giardia inh)
O=C1NC(=O)N(Cc2ccco2)C(=O)/C1=C/C=C/c1ccco1	Sm TGR inh 2µM, HCMV inh inconclusive, FMDV antiviral inconclusive
O=C(Cc1cc(=O)[nH][nH]1)N/N=C/c1cccc(Cl)c1Cl	HCMV inh -102!
CN1CC(=O)N(CC(=O)N2N=C(c3ccc(Cl)cc3)CC2c2ccco2)C1=O (stereo not given)	Sm TGR inh 22µM
Nc1cc(N)c(OCC(F)(F)F)cc1OCC(F)(F)F	Sm TGR inh 1.1µM, FBPA Giardia inh inconclusive (no result: HCMV inh)
COc1cc(/C=c2\sc3n(c2=O)CCCN=3)ccc1O	none
Cc1[nH]nc2nc(SCC(=O)NC3CCCCC3)n(-c3ccc(Br)cc3)c(=N)c12	HCMV inh -89, FMDV antiviral inconclusive
Cc1nnc(N/N=C/c2ccc(Br)cc2)n1N	FBPA Giardia inh inconclusive
COc1ccc(CNS(=O)(=O)c2ccc3c(c2)CCN3C(=O)C2CC2)cc1	TbPYK inhibitor inconclusive, HCMV inh -62
Cc1ccc(/C=C/C(=O)N2CCN(S(=O)(=O)c3c(C)c(C)cc(C)c3C)CC2)o1	Sm TGR inh 10µM, TbPYK inhibitor inconclusive
O=C(COc1ccc2ccc(=O)oc2c1)NC1CCCC1	HCMV inh -62 (no result: FBPA Giardia inh)
